Laboratory results as given in PubChem BioAssay (Tox21).
Results filed as inconclusive are left out. Calls of active or inactive are those of the source. Calls follow the shape of the dose curve; as a rule, active = well fitted curve in the direction sought with a large enough effect in the repeat runs; inconclusive = weak or mixed curves; inactive = no such curve, though single readings can be large; an effect the other way counts as inactive or inconclusive.
% is scaled to controls: 0 for no effect and ±100 for the full control effect.
Also: nearly all actives have a fitted effect of over 50% in size.

Test: qHTS RealTime-Glo MT Cell Viability Assay in HEK293 cells - 32 hour (AID 1224868); also: top concentration of the series differs between compounds
Conditions: RealTime-Glo luminescence; series mostly up to 76.8 µM
Method in brief: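 HEK293 cells were seeded at 600 cells/well together with NanoLuc luciferase and cell-permeant prosubstrate, preincubated 5 h at 37 C/5% CO2, then given compound in DMSO by pintool. Luminescence from viable-cell prosubstrate reduction was read repeatedly over 40 h.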
In the case of `CCCC(C)C(O)CC` (centres undefined), the outcome is reported as “inactive”.
With `CC(=O)Nc1ccc(OCCOCCOc2ccc(NC(C)=O)cc2)cc1` the outcome was “inactive”.
For `COC(=O)N/N=C/c1c[n+]([O-])c2ccccc2[n+]1[O-]`, the outcome was “inactive”.
With `CN1CCN(C(=O)C2CCCCC2)CC1` the outcome was “inactive”.
For `C=CCCCCCCCCOC(C)=O`, the outcome was “inactive”.
With `CN(C)CCCN(C)C` the activity change, negative = cytotoxic was 0.277% [at 6.97 µM] (inactive).
For `CCCCCCCC(=O)N(C)C`, the outcome was “inactive”.
In the case of `C=CC(C)(CCC=C(C)C)OC(=O)C(C)C` (centres undefined), the outcome is reported as “inactive”.
For `CCOC(=O)COc1ccc2c(C)c(CCN(CC)CC)c(=O)oc2c1Cl`, the outcome was “inactive”.
In the case of `COc1ccc(Cl)cc1C`, the outcome is reported as “inactive”.
With `Clc1ccc2c(c1)Nc1ccccc1S2` the outcome was “inactive”.
In the case of `N[C@H]1C(O)O[C@H](CO)[C@@H](O)[C@@H]1O` (some centres undefined), the outcome is reported as “inactive”.
For `CN(C)c1ccncc1`, the outcome was “inactive”.
For `CN(C)CCc1c[nH]c2ccc(C[C@H]3COC(=O)N3)cc12`, the outcome was “inactive”.
In the case of `CCCCS`, the outcome is reported as “inactive”.
With `C[C@@H](CN1CC(=O)NC(=O)C1)N1CC(=O)NC(=O)C1` the outcome was “inactive”.
In the case of `CCOC(=O)[C@H](CCc1ccccc1)N[C@H]1CS[C@H](c2cccs2)CN(CC(=O)O)C1=O`, the outcome is reported as “inactive”.
With `CCCCOCCCC` the outcome was “inactive”.
With `N=C(N)N` the outcome was “inactive”.
In the case of `CCCC(=O)C(CC)Sc1ccoc1C` (centres undefined), the outcome is reported as “inactive”.
For `C=CCON/C(CCC)=C1\C(=O)CC(C)(C)C(C(=O)OC)=C1O`, the outcome was “inactive”.
For `CC/C=C\CCOC(=O)c1ccccc1`, the outcome was “inactive”.
With `CCCCC(CC)COC(=O)CC#N` (centres undefined) the outcome was “inactive”.
In the case of `CC/C=C\CCCCCCCCCCOC(C)=O`, the outcome is reported as “inactive”.
For `Cc1ccc(OC(=O)CC(C)C)cc1`, the outcome was “inactive”.
For `O=P(O)(O)C(O)(Cc1cccnc1)P(=O)(O)O`, the outcome was “inactive”.
With `CCN1CCN(C(=O)N[C@@H](C(=O)N[C@@H]2C(=O)N3[C@@H]2SC(C)(C)[C@H]3C(=O)O)c2ccccc2)C(=O)C1=O` the outcome was “inactive”.
With `COc1cc(C(=O)NC2CCCNC2)cc(OC)c1OC` (centres undefined) the outcome was “inactive”.
In the case of `COc1cc2nc(N3CCN(C(=O)C4CCCO4)CC3)nc(N)c2cc1OC` (centres undefined), the outcome is reported as “inactive”.
In the case of `CC(C)C[P+](C)(CC(C)C)CC(C)C`, the outcome is reported as “inactive”.

Test: A CellTox Green Cytotoxicity Assay to monitor cytotoxicity in HEK293 cells - 0 hour (AID 1224869)
Conditions: CellTox Green fluorescence; series mostly up to 76.8 µM
Method in brief: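 Real-time, in one plate: 600 HEK293 cells/well with dead-cell DNA dye, pinned compound after 5 h, 37 C incubation over 40 h; viable cells give no appreciable fluorescence.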
For `CCCC(C)C(O)CC` (centres undefined), the outcome was “inactive”.
For `CC(=O)Nc1ccc(OCCOCCOc2ccc(NC(C)=O)cc2)cc1`, the outcome was “inactive”.
With `CC(C)OC(=O)C(C(=O)OC(C)C)=C1SC=CS1` the outcome was “inactive”.
With `COC(=O)N/N=C/c1c[n+]([O-])c2ccccc2[n+]1[O-]` the outcome was “inactive”.
In the case of `CN1CCN(C(=O)C2CCCCC2)CC1`, the outcome is reported as “inactive”.
In the case of `C=CCCCCCCCCOC(C)=O`, the outcome is reported as “inactive”.
With `CC(=O)c1ccc2ccc3ccccc3c2c1` the outcome was “inactive”.
With `CN(C)CCCN(C)C` the cytotoxicity was 0.262% [at 6.97 µM] (inactive).
In the case of `CCCCCCCC(=O)N(C)C`, the outcome is reported as “inactive”.
With `CC(=O)c1c(C)cc(C(C)(C)C)cc1C` the outcome was “inactive”.
In the case of `C=CC(C)(CCC=C(C)C)OC(=O)C(C)C` (centres undefined), the outcome is reported as “inactive”.
With `CCOC(=O)COc1ccc2c(C)c(CCN(CC)CC)c(=O)oc2c1Cl` the outcome was “inactive”.
With `O=C(OOC(=O)c1ccccc1)c1ccccc1` the outcome was “inactive”.
For `COc1ccc(Cl)cc1C`, the outcome was “inactive”.
In the case of `Clc1ccc2c(c1)Nc1ccccc1S2`, the outcome is reported as “inactive”.
With `CCN(CC)CC(=O)Oc1ccc(NC(C)=O)cc1` the outcome was “inactive”.
With `N[C@H]1C(O)O[C@H](CO)[C@@H](O)[C@@H]1O` (some centres undefined) the outcome was “inactive”.
For `O=C1Nc2ccccc2C1=O`, the outcome was “inactive”.
With `CN(C)c1ccncc1` the outcome was “inactive”.
In the case of `CN(C)CCc1c[nH]c2ccc(C[C@H]3COC(=O)N3)cc12`, the outcome is reported as “inactive”.
With `Cc1nnc(C(=O)NC(C)(C)c2nc(C(=O)NCc3ccc(F)cc3)c(O)c(=O)n2C)o1` the outcome was “inactive”.
With `COC(=O)c1c(C)cc(O)c(C)c1O` the outcome was “inactive”.
With `CCCCS` the outcome was “inactive”.
In the case of `C[C@@H](CN1CC(=O)NC(=O)C1)N1CC(=O)NC(=O)C1`, the outcome is reported as “inactive”.
For `CCOC(=O)[C@H](CCc1ccccc1)N[C@H]1CS[C@H](c2cccs2)CN(CC(=O)O)C1=O`, the outcome was “inactive”.
In the case of `CCCCOCCCC`, the outcome is reported as “inactive”.
In the case of `CCCC(=O)C(CC)Sc1ccoc1C` (centres undefined), the outcome is reported as “inactive”.
For `C=CCON/C(CCC)=C1\C(=O)CC(C)(C)C(C(=O)OC)=C1O`, the outcome was “inactive”.
With `CC/C=C\CCOC(=O)c1ccccc1` the outcome was “inactive”.
With `CCCCC(CC)COC(=O)CC#N` (centres undefined) the outcome was “inactive”.
For `CC/C=C\CCCCCCCCCCOC(C)=O`, the outcome was “inactive”.
With `Cc1ccc(OC(=O)CC(C)C)cc1` the outcome was “inactive”.
With `O=P(O)(O)C(O)(Cc1cccnc1)P(=O)(O)O` the outcome was “inactive”.
For `CCN1CCN(C(=O)N[C@@H](C(=O)N[C@@H]2C(=O)N3[C@@H]2SC(C)(C)[C@H]3C(=O)O)c2ccccc2)C(=O)C1=O`, the outcome was “inactive”.
With `COc1cc(C(=O)NC2CCCNC2)cc(OC)c1OC` (centres undefined) the outcome was “inactive”.
In the case of `COc1cc2nc(N3CCN(C(=O)C4CCCO4)CC3)nc(N)c2cc1OC` (centres undefined), the outcome is reported as “inactive”.
For `CC(C)C[P+](C)(CC(C)C)CC(C)C`, the outcome was “inactive”.

Test: qHTS RealTime-Glo MT Cell Viability Assay in HepG2 cells - 40 hour (AID 1224870)
Conditions: RealTime-Glo luminescence; series mostly up to 76.8 µM
Method in brief: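 HepG2 cells (600/well) mixed with RealTime-Glo MT reagent, settled 5 h at 37 C/5% CO2 before compound addition. Nonlytic NanoLuc luminescence from viable-cell prosubstrate reduction read repeatedly during 40 h treatment at 37 C.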
In the case of `CCCC(C)C(O)CC` (centres undefined), the outcome is reported as “inactive”.
In the case of `CC(=O)Nc1ccc(OCCOCCOc2ccc(NC(C)=O)cc2)cc1`, the outcome is reported as “inactive”.
With `CC(C)OC(=O)C(C(=O)OC(C)C)=C1SC=CS1` the outcome was “inactive”.
For `COC(=O)N/N=C/c1c[n+]([O-])c2ccccc2[n+]1[O-]`, the outcome was “inactive”.
In the case of `CN1CCN(C(=O)C2CCCCC2)CC1`, the outcome is reported as “inactive”.
With `C=CCCCCCCCCOC(C)=O` the outcome was “inactive”.
For `CC(=O)c1ccc2ccc3ccccc3c2c1`, the outcome was “inactive”.
In the case of `CN(C)CCCN(C)C`, the activity change, negative = cytotoxic is reported as 1.14% [at 6.97 µM] (inactive).
In the case of `CCCCCCCC(=O)N(C)C`, the outcome is reported as “inactive”.
In the case of `CC(=O)c1c(C)cc(C(C)(C)C)cc1C`, the outcome is reported as “inactive”.
With `C=CC(C)(CCC=C(C)C)OC(=O)C(C)C` (centres undefined) the outcome was “inactive”.
With `CCOC(=O)COc1ccc2c(C)c(CCN(CC)CC)c(=O)oc2c1Cl` the outcome was “inactive”.
In the case of `O=C(OOC(=O)c1ccccc1)c1ccccc1`, the outcome is reported as “inactive”.
In the case of `COc1ccc(Cl)cc1C`, the outcome is reported as “inactive”.
With `Clc1ccc2c(c1)Nc1ccccc1S2` the outcome was “inactive”.
In the case of `CCN(CC)CC(=O)Oc1ccc(NC(C)=O)cc1`, the outcome is reported as “inactive”.
For `N[C@H]1C(O)O[C@H](CO)[C@@H](O)[C@@H]1O` (some centres undefined), the outcome was “inactive”.
With `O=C1Nc2ccccc2C1=O` the outcome was “inactive”.
With `CN(C)c1ccncc1` the outcome was “inactive”.
With `CN(C)CCc1c[nH]c2ccc(C[C@H]3COC(=O)N3)cc12` the outcome was “inactive”.
For `Cc1nnc(C(=O)NC(C)(C)c2nc(C(=O)NCc3ccc(F)cc3)c(O)c(=O)n2C)o1`, the outcome was “inactive”.
For `COC(=O)c1c(C)cc(O)c(C)c1O`, the outcome was “inactive”.
In the case of `CCCCS`, the outcome is reported as “inactive”.
With `C[C@@H](CN1CC(=O)NC(=O)C1)N1CC(=O)NC(=O)C1` the outcome was “inactive”.
With `CCOC(=O)[C@H](CCc1ccccc1)N[C@H]1CS[C@H](c2cccs2)CN(CC(=O)O)C1=O` the outcome was “inactive”.
In the case of `CCCCOCCCC`, the outcome is reported as “inactive”.
With `N=C(N)N` the outcome was “inactive”.
For `CCCC(=O)C(CC)Sc1ccoc1C` (centres undefined), the outcome was “inactive”.
For `C=CCON/C(CCC)=C1\C(=O)CC(C)(C)C(C(=O)OC)=C1O`, the outcome was “inactive”.
With `CC/C=C\CCOC(=O)c1ccccc1` the outcome was “inactive”.
In the case of `CCCCC(CC)COC(=O)CC#N` (centres undefined), the outcome is reported as “inactive”.
For `CC/C=C\CCCCCCCCCCOC(C)=O`, the outcome was “inactive”.
In the case of `Cc1ccc(OC(=O)CC(C)C)cc1`, the outcome is reported as “inactive”.
In the case of `O=P(O)(O)C(O)(Cc1cccnc1)P(=O)(O)O`, the outcome is reported as “inactive”.
In the case of `CCN1CCN(C(=O)N[C@@H](C(=O)N[C@@H]2C(=O)N3[C@@H]2SC(C)(C)[C@H]3C(=O)O)c2ccccc2)C(=O)C1=O`, the outcome is reported as “inactive”.
With `COc1cc2nc(N3CCN(C(=O)C4CCCO4)CC3)nc(N)c2cc1OC` (centres undefined) the outcome was “inactive”.
For `CC(C)C[P+](C)(CC(C)C)CC(C)C`, the outcome was “inactive”.
